# Biological target: AMP-activated protein kinase, AMPK (Homo sapiens) (UniProt P54646+O43741+P54619+Q9UGJ0+Q9Y478+Q13131+Q9UGI9)
# Assay: AMP-dependent Kinase enzyme assay. An in vitro enzyme assay that detects ADP turnover that is directly proportional to AMPK activity. This uses naive AMPK that is activated during the assay with MK-8722
# Assay type: functional
# Parameters: scale not given: direction of the effect not stated beside the values
# Settings: 30 µM
row,SMILES,Percent Effect [%]
1,Cn1ccc(C(=O)N2CCC(Cc3ccc4ncccc4c3)CC2)n1,15.1
2,c1csc(N2CCN(c3ncnc4sccc34)CC2)n1,18.5
3,CC(NC(=O)NCc1ccccn1)c1cccs1 (stereo not given),-0.209
4,COCCNC(=O)c1cnc(C)nc1C,3.33
5,Cc1nc(CNCC2CNc3ccnn3C2)cs1 (stereo not given),-8.22
6,O=C(CN1CC(c2ccccc2)CC1=O)N1CCC(c2ncc[nH]2)CC1 (stereo not given),2.5
7,CN1CCCCC1Cc1nc2c(cc1C(N)=O)CCC2 (stereo not given),-4.26
8,COc1cc(F)ccc1NC(=O)NC(C)C(=O)NC(C)(C)C (stereo not given),-11.6
9,Cc1ccc(CN(C(=O)NCC2CCCO2)C2CC2)o1 (stereo not given),-2.62
10,NC(=O)c1csc(N2C[C@@H](CN3CCC(O)CC3)[C@@H](CO)C2)n1,-1.72
11,CCc1ncc(CN2CCOC(Cc3cccc(F)c3)C2)cn1 (stereo not given),6.71
12,COc1ccc(CN2C[C@@H]3CC[C@H](C2)N(S(=O)(=O)C2CC2)C3)cc1,10.7
13,CC(C)c1cc(NC(=O)Cn2cnc3ccccc3c2=O)[nH]n1,6.52
14,CN(Cc1nnnn1C1CC1)CC1COc2ccccc2O1 (stereo not given),4.32
15,CN(Cc1ccccc1)S(=O)(=O)N1C[C@H](C2CC2)[C@@H](N)C1,-0.41
16,Cc1nc(CN2CCOCC2c2[nH]ncc2C)cs1 (stereo not given),12.1
17,CN(C)CCN(C)C(=O)c1cn(CC2CCCCC2)nn1,10.7
18,CN(Cc1csc(-c2cccs2)n1)Cc1cccnc1N,3.93
19,N#Cc1cccc(N2CCC(CO)(CCc3ccccc3)CC2)n1,3.06
20,CN(C)C(=O)CN1CCC(c2c(C(N)=O)sc3ncccc23)C1 (stereo not given),14.7

row,SMILES,Percent Effect [%]
1,CC(=O)c1ccc(-c2cnn(CC(=O)Nc3ccnn3C)c2)nc1,6.15
2,Cc1nn(C)c(C)c1C1CCCN1CC(=O)N(C)c1nccs1 (stereo not given),10.2
3,Cc1ccc(N2CCC(CCN3CCCC3=O)CC2)nn1,-7.57
4,O=C(Cc1c(F)cccc1Cl)Nc1cccc(N2CCCC2)c1,-5.51
5,O=C(CC1C=CCC1)N1CCc2ncnc(NCc3ccon3)c2CC1 (stereo not given),21.6
6,Cc1cccn2cc(CNS(=O)(=O)N3CCOCC3)nc12,4.51
7,NC(=O)NC1CCN(Cc2ccc3c(c2)CCC3)CC1,2.24
8,COc1coc(CN2CCCC3(CCC(=O)N(CC4CC4)C3)C2)cc1=O (stereo not given),8.74
9,O=C(Nc1ccc(F)cc1F)NC1(CO)CCOCC1,4.61
10,O=C(NCc1cccnc1N1CCCCC1)c1ccc2c(c1)OCO2,-2.38
11,CSC1(CNC(=O)N(C)Cc2ccc(C)s2)CCOCC1,-2.72
12,CC(CN1CCOCC1)NC(=O)N1CCCC1 (stereo not given),12.9
13,Cc1ccc(N2CCCN(C(=O)CCc3ccsc3)CC2)nn1,-4.33
14,COc1cc(Cl)cc(CN2CCCC(N3CCCC3)C2)c1OC (stereo not given),4.91
15,CCSc1cc(C(=O)N(CC(F)F)C(C)C)ccn1,2.16
16,Cc1cc(C(=O)NCCC(=O)N2CCCc3ccccc32)no1,-5.97
17,CCN(CCOC)C(=O)c1cc(COc2ccc3c(c2)CCCC3)on1,0.118
18,CCCn1nnnc1CN(CC)CC1COc2ccccc2O1 (stereo not given),1.1
19,Cn1c(N2CC[C@H](O)C2)nc2cc(C(N)=O)ccc21,21.4
20,O=C(CNC1(CCO)CCOCC1)Nc1ccc(F)cc1F,-0.128
